Experiment [1] deals with Estrogen-related receptor gamma (Homo sapiens) (UniProt P62508). The experiment in a line: ATG_ERRg_TRANS: Attagene TRANS-FACTORIAL HepG2 Assay for human Estrogen-Related Receptor gamma (ERRg) (AID 2282977; active means hit-call score of the fitted dose curve at least 0.9, where 1 is the maximum;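 further: hits increase reporter signal over DMSO so potencies reflect activators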). Conditions: HepG2 Attagene TRANS reporter, ERRg transactivation. In a few lines: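 Transient HepG2 transfectants, 24 h compound exposure, GAL4-UAS reporter mRNA by RT-PCR/6-FAM labelling/capillary electrophoresis; positive direction vs DMSO.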

Experiment [2] concerns the target Glucocorticoid receptor (Homo sapiens) (UniProt P04150). The experiment in a line: ATG_GR_TRANS: Attagene TRANS-FACTORIAL HepG2 Assay for human Glucocorticoid Receptor (GR) (AID 2282978; active means hit-call score of the fitted dose curve at least 0.9, where 1 is the maximum;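 further: activators score as hits since higher reporter transcript over DMSO is fitted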). To be noted: HepG2 Attagene TRANS GR reporter, mRNA transcription. The gist of the method: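 HepG2 transient transfection, multiple reporter units, GAL4-UAS under NR-GAL4 chimera control. 24 h treatment. Reporter mRNA by RT-PCR/CE fluorescence, DMSO as negative control.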

Experiment [3] has as its target Oxysterols receptor LXR-alpha (Homo sapiens) (UniProt Q13133). The experiment in a line: ATG_LXRa_TRANS: Attagene TRANS-FACTORIAL HepG2 Assay for human Liver X Receptor alpha (LXRa) (AID 2282980; active means hit-call score of the fitted dose curve at least 0.9, where 1 is the maximum). To be noted: HepG2 Attagene TRANS reporter, LXRa transactivation. In a few lines:
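HepG2 cells transiently transfected with GAL4-UAS reporter units for chimeric NR-Gal4 proteins, exposed to chemicals for 24 h. Reporter mRNA quantified by RT-PCR and capillary electrophoresis; gain of signal fitted relative to DMSO.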

Experiment [4] has as its target Oxysterols receptor LXR-beta (Homo sapiens) (UniProt P55055). The experiment in a line: ATG_LXRb_TRANS: Attagene TRANS-FACTORIAL HepG2 Assay for human Liver X Receptor beta (LXRb) (AID 2282981; active means hit-call score of the fitted dose curve at least 0.9, where 1 is the maximum). Conditions: HepG2 Attagene TRANS GAL4-LXRb reporter, mRNA. The gist of the method:
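HepG2 cells transiently transfected with multiple reporter transcription units carrying chimeric NR-Gal4 proteins acting on GAL4-UAS reporters; compound exposure 24 h. Reporter mRNA quantified by RT-PCR, 6-FAM labelling, HpaI digestion and capillary electrophoresis; gain of signal versus DMSO.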

Experiment [5] in a line: ATG_M_06_TRANS: Attagene TRANS-FACTORIAL HepG2 Assay for M06 Transcription Factor (Internal Marker) (AID 2282983; active means hit-call score of the fitted dose curve at least 0.9, where 1 is the maximum;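 further: reporter transcript level by RT-PCR then capillary electrophoresis fluorescence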). Conditions: HepG2 Attagene TRANS M06 internal marker reporter. The gist of the method: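 HepG2 cells transiently transfected with GAL4-UAS multiple reporter units, dosed 24 h. Reporter RNA reverse-transcribed, PCR-amplified, 6-FAM-labeled, HpaI-digested and quantified by capillary electrophoresis; this internal-marker signal fitted upward relative to DMSO.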

Experiment [6] can be described thus: ATG_M_32_TRANS: Attagene TRANS-FACTORIAL HepG2 Assay for M32 Transcription Factor (Internal Marker) (AID 2282984; active means hit-call score of the fitted dose curve at least 0.9, where 1 is the maximum;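 further: transcript level of a background control reporter unit measured by RT-PCR and capillary electrophoresis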). To be noted: HepG2 Attagene TRANS M32 internal marker reporter. The gist of the method: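 HepG2 cells transiently transfected with multiple GAL4-UAS reporter transcription units, dosed for 24 hours; reporter mRNA quantified by RT-PCR, 6-FAM primer extension, HpaI digestion and capillary electrophoresis. Gain-of-signal fitted versus DMSO baseline; internal background-control marker.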

The target in experiment [7] is Nuclear receptor subfamily 4 group A member 2 (Homo sapiens) (UniProt P43354). The experiment in a line: ATG_NURR1_TRANS: Attagene TRANS-FACTORIAL HepG2 Assay for human Nuclear Receptor Related Protein 1 (NURR1) (AID 2282985; active means hit-call score of the fitted dose curve at least 0.9, where 1 is the maximum). To be noted: HepG2 Attagene TRANS reporter, mRNA readout. The gist of the method: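 HepG2 cells transiently transfected with GAL4-UAS reporter units and chimeric NR-Gal4 constructs; chemical exposure 24 h. Reporter mRNA quantified by RT-PCR, fluorescent labelling and capillary electrophoresis; gain of signal fitted relative to DMSO baseline.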

Experiment [8] deals with Transcriptional activator Myb (Homo sapiens) (UniProt P10242). The experiment in a line: ATG_Myb_CIS: Attagene CIS-FACTORIAL HepG2 Assay for human Myeloblastosis (Myb) Proto-Oncogene Transcription Factor (AID 2282986). Conditions: HepG2 Attagene CIS-FACTORIAL Myb reporter transcription; actives raise or lower the signal. In a few lines:
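Multiplexed cis-reporter system in HepG2: transient transfection, 24 h treatment, mRNA readout by RT-PCR and capillary electrophoresis. Both increases and decreases are scored versus DMSO negative control.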

Experiment [9] addresses Nuclear respiratory factor 1 (Homo sapiens) (UniProt Q16656). The experiment in a line: ATG_NRF1_CIS: Attagene CIS-FACTORIAL HepG2 Assay for human Nuclear Respiratory Factor 1 (NRF1) Orphan Gene (AID 2282987). To be noted: HepG2 NRF1 cis-element reporter, Attagene multiplex; actives raise or lower the signal. The gist of the method:
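Endogenous factor activity was captured via cis-element-driven reporter transcripts in HepG2 cells. Following 24 h chemical treatment, transcripts were quantified by RT-PCR and capillary electrophoresis.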

A short description of experiment [10]: ATG_NFI_CIS: Attagene CIS-FACTORIAL HepG2 Assay for human Nuclear Factor I (NFI) (AID 2282989). To be noted: HepG2 cis-regulatory reporter, NFI response element transcription; actives raise or lower the signal. In a few lines: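 After transient transfection of HepG2 with cis-promoter reporter constructs and 24 h dosing, RNA is reverse-transcribed, amplified, 6-FAM end-labelled and HpaI-digested before capillary analysis. Bidirectional curve fitting against DMSO.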

For experiment [11], the target named is Myc proto-oncogene protein (Homo sapiens) (UniProt P01106). The experiment in a line: ATG_Myc_CIS: Attagene CIS-FACTORIAL HepG2 Assay for human Myelocytomatosis (Myc) Proto-Oncogene Transcription Factor (AID 2282990). Conditions: HepG2, Attagene cis-reporter transcription factor activity; actives raise or lower the signal. The gist of the method: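 HepG2 cells transiently transfected with multiple cis-promoter-driven reporter transcription units, so endogenous TF activity is read. After 24 h compound exposure, reporter mRNA was quantified by RT-PCR, 6-FAM labelling, HpaI digestion and capillary electrophoresis; bidirectional fit versus DMSO.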

A short description of experiment [12]: ATG_NF_kB_CIS: Attagene CIS-FACTORIAL HepG2 Assay for human Nuclear Factor Kappa B (NF-kB) (AID 2282991). To be noted: HepG2 Attagene cis-factorial NF-kB reporter mRNA; actives raise or lower the signal. In a few lines:
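After 24 h compound incubation, transfected HepG2 cells yield total RNA; reporter cDNA is PCR-amplified, end-labelled with 6-FAM, HpaI-digested and analysed on a genetic analyser. Endogenous factor activity, DMSO-referenced bidirectional fit.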

The nature of experiment [13]: ATG_NRF2_ARE_CIS: Attagene CIS-FACTORIAL HepG2 Assay for human Nuclear Factor Erythroid 2 Related Factor 2 (NFR2) response to Antioxidant Response Elements (ARE) (AID 2282992). Conditions: HepG2 Attagene ARE/NRF2 reporter, transcription factor activity; actives raise or lower the signal. The gist of the method:
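Cis-factorial assay: transfected HepG2 reporter library, 24 h dosing, mRNA readout via RT-PCR/CE; DMSO-referenced bidirectional analysis.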

Experiment [14] concerns the target Cellular tumor antigen p53 (Homo sapiens) (UniProt P04637). The experiment in a line: ATG_p53_CIS: Attagene CIS-FACTORIAL HepG2 Assay for human p53 Transcription Factor (AID 2282994). To be noted: HepG2 p53 cis-element reporter, Attagene mRNA; actives raise or lower the signal. The gist of the method: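 Using HepG2 hepatoma cells carrying cis-acting multiplexed reporters, mRNA induction is detected after a 24 h exposure. Gain- and loss-of-signal responses are fitted relative to DMSO-treated cells.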

Experiment [15] has as its target Bile acid receptor (Homo sapiens) (UniProt Q96RI1). The experiment in a line: ATG_FXR_TRANS: Attagene TRANS-FACTORIAL HepG2 Assay for Farnesoid X Receptor (FXR) (AID 2282979; active means hit-call score of the fitted dose curve at least 0.9, where 1 is the maximum;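 further: hits raise reporter mRNA above DMSO so AC50 marks FXR activation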). Conditions: HepG2 Attagene TRANS FXR-GAL4 reporter transcription. In a few lines: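 HepG2 cells were transiently transfected with GAL4-UAS reporters driven by chimeric NR-Gal4 proteins and dosed for 24 h. Reporter mRNA was quantified by RT-PCR, fluorescent labelling, HpaI digestion and capillary electrophoresis, with gain of signal scored versus DMSO.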

Experiment [16] has as its target Hepatocyte nuclear factor 4-alpha (Homo sapiens) (UniProt P41235). The experiment in a line: ATG_HNF4a_TRANS: Attagene TRANS-FACTORIAL HepG2 Assay for human Hepatocyte Nuclear Factor 4 alpha (HNF4a) (AID 2282982; active means hit-call score of the fitted dose curve at least 0.9, where 1 is the maximum). Conditions: HepG2 HNF4a transactivation reporter, mRNA readout. In a few lines: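 HepG2 cells transiently transfected with multiplexed GAL4-UAS reporter units responsive to chimeric NR-GAL4 proteins; compound exposure 24 h. Reporter mRNA quantified by RT-PCR, 6-FAM labelling, HpaI digestion and capillary electrophoresis; gain of signal versus DMSO baseline.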

A short description of experiment [17]: ATG_Oct_MLP_CIS: Attagene CIS-FACTORIAL HepG2 Assay for human Octamer-Binding Transcription Factor (Oct) (AID 2282993). To be noted: HepG2 Attagene cis-factorial Oct reporter, mRNA; actives raise or lower the signal. The gist of the method:
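Cells of the HepG2 line express promoter-controlled reporter sequences whose mRNA levels, after 24 h treatment, are measured by RT-PCR and capillary electrophoresis. Increases and decreases are scored relative to DMSO.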

A short description of experiment [18]: BSK_3C_TissueFactor: BioMAP Diversity Plus: 3C Assay for Tissue Factor Biomarker Activity (AID 2282997). To be noted: BioMAP 3C HUVEC, tissue factor biomarker readout; actives raise or lower the signal. The gist of the method: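 HUVEC were treated 24 h, then surface tissue factor measured by ELISA and fitted bidirectionally against DMSO. Parallel SRB total-protein staining assessed overt cytotoxicity at the same time point.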

A short description of experiment [19]: BSK_3C_uPAR: BioMAP Diversity Plus: 3C Assay for Urokinase-type plasminogen activator receptor (uPAR) Biomarker Activity (AID 2282998). Conditions: BioMAP 3C HUVEC, uPAR biomarker ELISA; actives raise or lower the signal. The gist of the method: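 Endothelial primary cells of human umbilical vein origin received test chemical; 24 h later uPAR was assayed by ELISA. Fitting was bidirectional, DMSO as negative control.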
(In general: ELISA stands for enzyme-linked immunosorbent assay.)

Inconclusive results are not listed. The source made the active and inactive calls. How the source made its calls, unless noted: active means hit-call score of the fitted dose curve at least 0.9, where 1 is the maximum; inactive means score below 0.9.

Glucocorticoid receptor (Homo sapiens), sequence (P04150 whole entry, looked up, the tested form may be a part): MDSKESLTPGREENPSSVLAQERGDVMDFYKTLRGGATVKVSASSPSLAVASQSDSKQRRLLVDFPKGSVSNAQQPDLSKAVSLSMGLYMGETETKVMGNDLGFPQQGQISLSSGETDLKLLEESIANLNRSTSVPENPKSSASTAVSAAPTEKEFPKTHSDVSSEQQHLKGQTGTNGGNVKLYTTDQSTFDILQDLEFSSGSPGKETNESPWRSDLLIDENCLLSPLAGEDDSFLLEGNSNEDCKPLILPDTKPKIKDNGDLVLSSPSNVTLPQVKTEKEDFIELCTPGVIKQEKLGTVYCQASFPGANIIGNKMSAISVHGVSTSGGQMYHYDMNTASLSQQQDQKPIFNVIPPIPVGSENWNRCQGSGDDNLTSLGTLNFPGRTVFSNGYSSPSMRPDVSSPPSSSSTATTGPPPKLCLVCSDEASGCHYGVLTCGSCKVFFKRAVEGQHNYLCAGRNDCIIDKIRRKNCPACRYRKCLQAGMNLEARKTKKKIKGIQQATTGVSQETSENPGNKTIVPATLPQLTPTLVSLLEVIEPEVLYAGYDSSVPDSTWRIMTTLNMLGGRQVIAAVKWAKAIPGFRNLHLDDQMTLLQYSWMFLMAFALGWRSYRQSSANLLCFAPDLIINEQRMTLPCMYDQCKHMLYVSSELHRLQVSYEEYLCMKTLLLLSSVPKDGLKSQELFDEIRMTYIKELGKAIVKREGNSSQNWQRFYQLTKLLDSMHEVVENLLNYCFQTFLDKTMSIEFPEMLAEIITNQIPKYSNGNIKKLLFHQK
Nuclear respiratory factor 1 (Homo sapiens), sequence (Q16656 whole entry, looked up): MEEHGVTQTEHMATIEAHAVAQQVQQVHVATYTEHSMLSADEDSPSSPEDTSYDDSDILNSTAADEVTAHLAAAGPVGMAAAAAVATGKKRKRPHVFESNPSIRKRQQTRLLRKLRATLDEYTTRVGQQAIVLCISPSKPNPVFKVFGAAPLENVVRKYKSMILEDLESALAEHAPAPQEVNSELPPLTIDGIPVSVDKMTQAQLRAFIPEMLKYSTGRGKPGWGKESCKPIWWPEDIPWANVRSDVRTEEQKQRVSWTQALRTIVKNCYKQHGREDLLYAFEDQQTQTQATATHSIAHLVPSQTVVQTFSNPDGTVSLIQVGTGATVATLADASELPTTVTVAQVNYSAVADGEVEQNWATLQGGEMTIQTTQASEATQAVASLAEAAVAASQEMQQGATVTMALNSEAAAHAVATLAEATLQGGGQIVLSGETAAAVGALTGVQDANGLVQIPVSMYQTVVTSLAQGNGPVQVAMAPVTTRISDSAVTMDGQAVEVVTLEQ
Myc proto-oncogene protein (Homo sapiens), sequence (P01106 whole entry, looked up): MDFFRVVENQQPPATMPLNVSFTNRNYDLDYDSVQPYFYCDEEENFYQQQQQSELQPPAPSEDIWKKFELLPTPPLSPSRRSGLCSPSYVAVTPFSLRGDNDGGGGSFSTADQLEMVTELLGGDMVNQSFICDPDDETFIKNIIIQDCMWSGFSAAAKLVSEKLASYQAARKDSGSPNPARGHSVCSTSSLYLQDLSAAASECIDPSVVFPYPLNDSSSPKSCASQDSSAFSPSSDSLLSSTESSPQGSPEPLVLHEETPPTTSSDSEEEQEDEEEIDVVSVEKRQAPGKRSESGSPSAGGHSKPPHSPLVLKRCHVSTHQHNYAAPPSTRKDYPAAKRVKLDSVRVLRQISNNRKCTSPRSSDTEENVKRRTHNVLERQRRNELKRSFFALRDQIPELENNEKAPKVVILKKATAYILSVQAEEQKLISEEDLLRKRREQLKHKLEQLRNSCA
Oxysterols receptor LXR-beta (Homo sapiens), sequence (P55055 whole entry, looked up, the tested form may be a part): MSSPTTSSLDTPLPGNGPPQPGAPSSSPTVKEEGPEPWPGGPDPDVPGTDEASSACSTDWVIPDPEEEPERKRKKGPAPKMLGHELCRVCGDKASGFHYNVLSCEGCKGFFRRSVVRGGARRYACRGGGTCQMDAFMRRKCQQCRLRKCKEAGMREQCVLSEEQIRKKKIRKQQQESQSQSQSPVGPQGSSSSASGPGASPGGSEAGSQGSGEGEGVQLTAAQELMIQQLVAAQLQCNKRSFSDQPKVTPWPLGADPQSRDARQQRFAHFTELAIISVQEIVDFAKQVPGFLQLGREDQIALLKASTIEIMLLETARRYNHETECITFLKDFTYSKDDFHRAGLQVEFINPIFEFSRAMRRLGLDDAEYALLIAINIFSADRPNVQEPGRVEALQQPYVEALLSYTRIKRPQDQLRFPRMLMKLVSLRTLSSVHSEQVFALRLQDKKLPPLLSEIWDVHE
Oxysterols receptor LXR-alpha (Homo sapiens), sequence (Q13133 whole entry, looked up, the tested form may be a part): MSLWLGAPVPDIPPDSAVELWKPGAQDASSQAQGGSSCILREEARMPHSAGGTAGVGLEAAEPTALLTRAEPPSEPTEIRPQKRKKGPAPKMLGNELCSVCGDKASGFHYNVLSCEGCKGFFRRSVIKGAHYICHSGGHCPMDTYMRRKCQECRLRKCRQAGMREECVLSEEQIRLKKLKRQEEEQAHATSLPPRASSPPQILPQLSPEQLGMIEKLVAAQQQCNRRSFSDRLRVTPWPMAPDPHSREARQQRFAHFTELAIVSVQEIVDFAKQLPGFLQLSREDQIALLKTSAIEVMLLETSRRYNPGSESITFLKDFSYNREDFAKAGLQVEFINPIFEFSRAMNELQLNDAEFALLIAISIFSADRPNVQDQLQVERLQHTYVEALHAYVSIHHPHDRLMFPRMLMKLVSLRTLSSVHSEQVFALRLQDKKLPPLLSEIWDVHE
Transcriptional activator Myb (Homo sapiens), sequence (P10242 whole entry, looked up): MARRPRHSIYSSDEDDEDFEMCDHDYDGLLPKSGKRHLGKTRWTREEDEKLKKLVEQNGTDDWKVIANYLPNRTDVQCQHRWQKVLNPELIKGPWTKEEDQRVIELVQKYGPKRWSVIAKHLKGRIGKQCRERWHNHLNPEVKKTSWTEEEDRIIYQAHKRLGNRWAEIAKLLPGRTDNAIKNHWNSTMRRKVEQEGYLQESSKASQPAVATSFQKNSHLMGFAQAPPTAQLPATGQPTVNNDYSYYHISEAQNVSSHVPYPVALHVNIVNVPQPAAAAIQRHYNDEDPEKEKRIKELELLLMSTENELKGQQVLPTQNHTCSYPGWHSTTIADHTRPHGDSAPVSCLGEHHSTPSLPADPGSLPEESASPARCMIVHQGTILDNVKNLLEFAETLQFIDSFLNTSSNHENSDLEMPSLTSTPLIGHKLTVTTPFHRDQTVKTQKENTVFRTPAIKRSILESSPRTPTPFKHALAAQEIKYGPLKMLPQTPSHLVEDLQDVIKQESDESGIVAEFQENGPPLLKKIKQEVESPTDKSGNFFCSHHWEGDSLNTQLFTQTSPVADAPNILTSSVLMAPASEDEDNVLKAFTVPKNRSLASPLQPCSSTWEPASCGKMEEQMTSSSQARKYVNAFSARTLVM
Bile acid receptor (Homo sapiens), sequence (Q96RI1 whole entry, looked up, the tested form may be a part): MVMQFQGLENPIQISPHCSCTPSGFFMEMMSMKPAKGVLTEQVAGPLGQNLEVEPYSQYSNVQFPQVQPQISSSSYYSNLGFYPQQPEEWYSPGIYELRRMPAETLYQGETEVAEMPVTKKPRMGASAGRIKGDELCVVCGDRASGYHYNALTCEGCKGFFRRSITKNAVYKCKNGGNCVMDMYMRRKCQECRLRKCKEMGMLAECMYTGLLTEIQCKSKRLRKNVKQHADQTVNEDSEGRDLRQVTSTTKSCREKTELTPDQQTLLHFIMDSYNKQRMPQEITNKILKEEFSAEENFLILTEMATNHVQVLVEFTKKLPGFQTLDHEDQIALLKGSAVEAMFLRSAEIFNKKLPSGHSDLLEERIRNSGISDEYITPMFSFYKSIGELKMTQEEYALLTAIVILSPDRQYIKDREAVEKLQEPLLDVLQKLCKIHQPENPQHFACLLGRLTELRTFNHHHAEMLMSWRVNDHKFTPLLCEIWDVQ
Estrogen-related receptor gamma (Homo sapiens), sequence (P62508 whole entry, looked up, the tested form may be a part): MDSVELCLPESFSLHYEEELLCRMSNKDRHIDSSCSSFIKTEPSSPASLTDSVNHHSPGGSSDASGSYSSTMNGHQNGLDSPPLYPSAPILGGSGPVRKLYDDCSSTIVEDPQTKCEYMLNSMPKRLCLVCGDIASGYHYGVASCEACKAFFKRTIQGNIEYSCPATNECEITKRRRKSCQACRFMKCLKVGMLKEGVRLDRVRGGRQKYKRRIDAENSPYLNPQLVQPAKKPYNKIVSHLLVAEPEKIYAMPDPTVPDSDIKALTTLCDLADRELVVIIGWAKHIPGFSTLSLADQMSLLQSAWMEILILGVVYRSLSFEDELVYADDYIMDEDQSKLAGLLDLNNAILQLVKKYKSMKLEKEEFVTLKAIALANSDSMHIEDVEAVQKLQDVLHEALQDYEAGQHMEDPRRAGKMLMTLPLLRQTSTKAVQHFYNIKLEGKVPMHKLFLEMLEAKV
Cellular tumor antigen p53 (Homo sapiens), sequence (P04637 whole entry, looked up): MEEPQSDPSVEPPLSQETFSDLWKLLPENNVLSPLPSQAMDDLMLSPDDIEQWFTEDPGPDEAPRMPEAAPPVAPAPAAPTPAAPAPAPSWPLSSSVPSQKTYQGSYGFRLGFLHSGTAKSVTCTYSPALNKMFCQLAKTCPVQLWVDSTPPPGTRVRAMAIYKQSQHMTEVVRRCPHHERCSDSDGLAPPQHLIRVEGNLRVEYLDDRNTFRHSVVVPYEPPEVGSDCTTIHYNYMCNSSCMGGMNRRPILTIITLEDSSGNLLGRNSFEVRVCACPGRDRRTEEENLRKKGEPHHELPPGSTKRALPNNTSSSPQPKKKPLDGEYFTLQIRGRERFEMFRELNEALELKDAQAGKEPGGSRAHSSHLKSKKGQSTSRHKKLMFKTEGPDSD

`CCC(C)CO` (stereo unspecified): the compound was called inactive in experiment [1], in [2], in [3], in experiment [4], in experiment [5] and in experiment [6]. For the same compound, the result in experiment [7], in experiment [8], in [9], in experiment [10], in experiment [11] and in experiment [12] was inactive. Moreover, the compound was called inactive in experiment [13] and in [14].

Broadly, the AC50 is the concentration giving half of the maximal activity seen. `COCCOCCC[Si](C)(O[Si](C)(C)C)O[Si](C)(C)C`: the compound was classed as inactive in experiment [2], in experiment [15], in experiment [3], in experiment [4], in experiment [16] and in experiment [5]. The compound was called inactive in experiment [6], in experiment [7], in experiment [9], in [10], in experiment [11] and in experiment [12]. In experiment [14], the compound was called inactive. The AC50 in [8] is 19 µM (active); in experiment [13], 1.64 µM (active); in experiment [17], 3.74 µM (active).

`Cc1ccc(O)c(-n2nc3ccccc3n2)c1`: the outcome in experiment [1], in [2], in experiment [15], in experiment [3], in experiment [4] and in experiment [5] was inactive. Also, the outcome in [6], in experiment [8], in experiment [9], in experiment [10], in experiment [11] and in experiment [12] was inactive. The compound was classed as inactive in [17], in experiment [14], in [18] and in experiment [19]. Moreover, the AC50 in experiment [13] is 4.95 µM (active).

Regarding `CCC(=O)OC(C)c1ccccc1` (stereo unspecified), the outcome in experiment [1], in experiment [15], in experiment [4], in experiment [16], in experiment [5] and in [6] was inactive. Besides, the outcome in experiment [7], in [8], in experiment [9], in experiment [10], in experiment [11] and in experiment [12] was inactive. The call in experiment [13] was inactive.

Take `CCCCCCCC/C=C\CCCCCCCC(=O)N(C)CC(=O)O`: the outcome in [1], in experiment [2], in experiment [5], in [6], in [8] and in experiment [9] was inactive. In addition, the call in experiment [10], in experiment [11], in experiment [12], in [13] and in experiment [14] was inactive.
